Experimental data published in the supplement of paper PMC8728848.
The full list was thinned out, with the strongest signals kept by preference.

What was measured:
Assay in all cases: glycan array binding signal (z-score within array); higher = stronger binding
Conditions in all cases: glycan notation: IUPAC condensed, linker removed
[1] = biological target: Fuc(a1-2)Gal(b1-3)GalNAc(b1-4)[Neu5Ac(a2-3)]Gal(b1-4)Glc
Method in brief: (§1)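 From the Consortium for Functional Glycomics database, 3228 arrays were curated, keeping only those whose protein sequence was available. Binding is given as a within-array Z-score averaged across arrays sharing a protein sequence and across linkers. Negative Z-scores can be read as non-binding.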

Fuc(a1-2)Gal(b1-3)GlcNAc = biological target: Fuc(a1-2)Gal(b1-3)GlcNAc
Method in brief: as §1

[2] = biological target: Fuc(a1-2)Gal(b1-3)GlcNAc(b1-3)Gal(b1-4)Glc
Method in brief: as §1

[3] = biological target: Fuc(a1-2)Gal(b1-3)[Fuc(a1-4)]GlcNAc(b1-2)Man(a1-3)[Fuc(a1-2)Gal(b1-3)[Fuc(a1-4)]GlcNAc(b1-2)Man(a1-6)]Man(b1-4)GlcNAc(b1-4)[Fuc(a1-6)]GlcNAc(b1-4)[Fuc(a1-6)]GlcNAc
Method in brief: as §1

Fuc(a1-2)Gal(b1-4)GlcNAc = biological target: Fuc(a1-2)Gal(b1-4)GlcNAc
Method in brief: as §1

[4] = biological target: Fuc(a1-2)Gal(b1-4)GlcNAc6S
Method in brief: as §1

[5] = biological target: Fuc(a1-2)Gal(b1-4)[Fuc(a1-3)]GlcNAc(b1-3)Gal(b1-4)[Fuc(a1-3)]GlcNAc(b1-3)Gal(b1-4)[Fuc(a1-3)]GlcNAc
Method in brief: as §1

Fuc(a1-2)Gal6S(b1-4)Glc = biological target: Fuc(a1-2)Gal6S(b1-4)Glc
Method in brief: as §1

[6] = biological target: Fuc(a1-2)[Gal(a1-3)]Gal(b1-4)GlcNAc
Method in brief: as §1

[7] = biological target: Fuc(a1-2)[Gal(a1-3)]Gal(b1-4)GlcNAc(b1-2)Man
Method in brief: as §1

[8] = biological target: Fuc(a1-2)[Gal(a1-3)]Gal(b1-4)[Fuc(a1-3)]Glc
Method in brief: as §1

[9] = biological target: Fuc(a1-2)[GalNAc(a1-3)]Gal(b1-3)GlcNAc(b1-6)GalNAc
Method in brief: as §1

[10] = biological target: Fuc(a1-2)[GalNAc(a1-3)]Gal(b1-4)GlcNAc(b1-3)GalNAc
Method in brief: as §1

[11] = biological target: Fuc(a1-3)[Gal3S(b1-4)]GlcNAc6S
Method in brief: as §1

[12] = biological target: Fuc(a1-3)[GalNAc(b1-4)]GlcNAc
Method in brief: as §1

Fuc(a1-4)GlcNAc = biological target: Fuc(a1-4)GlcNAc
Method in brief: as §1

Gal(a1-3)Gal(b1-4)Glc = biological target: Gal(a1-3)Gal(b1-4)Glc
Method in brief: as §1

Gal(a1-3)Gal(b1-4)GlcNAc = biological target: Gal(a1-3)Gal(b1-4)GlcNAc
Method in brief: as §1

[13] = biological target: Gal(a1-3)Gal(b1-4)GlcNAc(b1-2)Man
Method in brief: as §1

[14] = biological target: Gal(a1-3)Gal(b1-4)GlcNAc(b1-2)Man(a1-3)[Gal(a1-3)Gal(b1-4)GlcNAc(b1-2)Man(a1-6)]Man(b1-4)GlcNAc(b1-4)GlcNAc
Method in brief: as §1

[15] = biological target: Gal(b1-3)GalNAc(b1-3)Gal(a1-4)Gal(b1-4)Glc
Method in brief: as §1

[16] = biological target: Gal(b1-3)GalNAc(b1-4)Gal(b1-4)Glc
Method in brief: as §1

[17] = biological target: Gal(b1-3)GlcNAc(b1-2)Man(a1-3)[Gal(b1-3)GlcNAc(b1-2)Man(a1-6)]Man(b1-4)GlcNAc(b1-4)GlcNAc
Method in brief: as §1

[18] = biological target: Gal(b1-3)GlcNAc(b1-3)GalNAc
Method in brief: as §1

[19] = biological target: Gal(b1-3)[Fuc(a1-4)]GlcNAc(b1-2)Man
Method in brief: as §1

[20] = biological target: Gal(b1-4)GlcNAc(a1-6)Gal(b1-4)GlcNAc
Method in brief: as §1

[21] = biological target: Gal(b1-4)GlcNAc(b1-2)Man(a1-3)Man(b1-4)GlcNAc(b1-4)GlcNAc
Method in brief: as §1

[22] = biological target: Gal(b1-4)GlcNAc(b1-2)Man(a1-3)[Gal(b1-4)GlcNAc(b1-2)Man(a1-6)]Man(b1-4)GlcNAc(b1-4)GlcNAc
Method in brief: as §1

[23] = biological target: Gal(b1-4)GlcNAc(b1-2)Man(a1-3)[GlcNAc(b1-2)Man(a1-6)]Man(b1-4)GlcNAc(b1-4)GlcNAc
Method in brief: as §1

[24] = biological target: Gal(b1-4)GlcNAc(b1-2)[Gal(b1-4)GlcNAc(b1-4)]Man(a1-3)[GlcNAc(b1-4)][Gal(b1-4)GlcNAc(b1-2)[Gal(b1-4)GlcNAc(b1-6)]Man(a1-6)]Man(b1-4)GlcNAc(b1-4)GlcNAc
Method in brief: as §1

B1: PX14343C-bfa-541-26-541 (Bacteroides fragilis) (protein)
chain: KAPLDEIADDSFWSDETLVKYYVNDLYSEISVDGLQLQENRSDNSVSAQRDKYRASWFKFNYDMVSASDPQDDDVWEDYYVKVRKCNRFFERIGTSTIEESEKSRLTGEVHFLRAMFYFEMVKRYGGVILLDKVLTMEDNWEIPRSSEKECYDFILEDLKKATEMLPASYGSREKGRATKGAAYALKSRVELYDKRYEDVIKSCAEVYKLGYELVDGTTPEKYRSIWWTTNKDNKEIIFDVQYKSPDVYNNMMVCNMVTYINDKYGDRGWGGLGPTQELIDAFEMADGTPATQYSQAPADQVFDINTCGIYEGREPRFYANIVFHGSQIFFNADKGAVTVDRYLMDTPDKGDGSLTGYNVWKWIDYDNYNYPYAGAGSPDFSTNWIILRYAEIYLNDAEARLETGDVEGARKAVNMIRQRVGLPDLTESDPEKLRELIRKERRIEFAFEEQRFYDVRRWKIGPETQTTLHGVRFVSPTEFKVTKTDIRTWNDRLYLTPVPHDEIVRSSVLKQNLGY
glycan array binding signal (z-score) [1]: 1.52
glycan array binding signal (z-score) (Fuc(a1-2)Gal(b1-3)GlcNAc): 0.399
glycan array binding signal (z-score) [2]: -0.05
glycan array binding signal (z-score) [3]: 0.403
glycan array binding signal (z-score) (Fuc(a1-2)Gal(b1-4)GlcNAc): -0.892
glycan array binding signal (z-score) [4]: -0.542
glycan array binding signal (z-score) [5]: -0.071
glycan array binding signal (z-score) (Fuc(a1-2)Gal6S(b1-4)Glc): 3.12
glycan array binding signal (z-score) [6]: -0.674
glycan array binding signal (z-score) [7]: -0.447
glycan array binding signal (z-score) [8]: -0.83
glycan array binding signal (z-score) [9]: 0.051
glycan array binding signal (z-score) [10]: 0.855
glycan array binding signal (z-score) [11]: -0.963
glycan array binding signal (z-score) [12]: 0.848
glycan array binding signal (z-score) (Fuc(a1-4)GlcNAc): -0.619
glycan array binding signal (z-score) (Gal(a1-3)Gal(b1-4)Glc): -0.559
glycan array binding signal (z-score) (Gal(a1-3)Gal(b1-4)GlcNAc): 7.53
glycan array binding signal (z-score) [13]: -1.04
glycan array binding signal (z-score) [14]: 2.85
glycan array binding signal (z-score) [15]: -0.233
glycan array binding signal (z-score) [16]: -0.284
glycan array binding signal (z-score) [17]: 2.98
glycan array binding signal (z-score) [18]: 0.08
glycan array binding signal (z-score) [19]: -0.63
glycan array binding signal (z-score) [20]: 8.35
glycan array binding signal (z-score) [21]: 0.345
glycan array binding signal (z-score) [22]: -1.05
glycan array binding signal (z-score) [23]: -1.28
glycan array binding signal (z-score) [24]: 3.53
